Shiga toxin inh = inhibitors of Shiga toxin in Vero cells; Vero cells, Shiga toxin protein synthesis inhibition reporter; inhibition, % at 38.7 µM; actives 9.2% (n = 290,000); in the data active = inhibition mostly above about 28%, no sharp cut-off; inactive = mostly below about 43%; also: 0% is about no effect
FBPA Giardia inh = inhibitors of Giardia lamblia fructose-1,6-bisphosphate aldolase; purified Giardia FBPA; Potency, µM (series often up to 59.6 µM), inactives show at the top dose activity, negative = inhibition, usual class: inhibitors; actives 0.71% (n = 290,000); AID 2451; also: potency is read from the fitted curve at half-maximal effect; % is scaled to controls: 0 for no effect and ±100 for the full control effect; nearly all actives have a fitted effect of over 55% in size
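Giardia FBPA (40 nM reagent) was preincubated 10 min at RT with compound (up to 57.5 uM final), then substrate plus GAPDH/TPI/NAD/arsenate coupling system with diaphorase/resazurin was added; resorufin fluorescence (525/598 nm) was read after 20 min.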
Tb PYK inh = T. brucei pyruvate kinase inhibition; Q57TT1; TbPYK enzyme, Kinase-Glo Plus ATP luminescence, 45 min; Potency, µM (top dose mostly 76.8 µM), for inactives: at the top dose activity, negative = inhibition, actives largely listed as inhibitors; actives 0.12% (n = 410,000); AID 624173; also: potency is read from the fitted curve at half-maximal effect; % is scaled to controls: 0 for no effect and ±100 for the full control effect; nearly all actives have a fitted effect of over 50% in size
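ADP (130 uM final) triggers the TbPYK reaction after compound addition; incubation is 45 min at room temperature. Kinase-Glo Plus is then added and luminescence imaged. Normalized data are fitted to concentration-effect curves.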
RE007 growth inh = less growth of the S. pombe RE007 Vpr strain; Potency, µM (series often up to 92.2 µM), without a hit: at the top dose activity change, negative = less growth, usual class: inhibitors; actives 0.21% (n = 360,000); S. pombe RE007 Vpr strain, BacTiter-Glo ATP luminescence, 24 h; active = well fitted falling curve with a large enough effect; inconclusive = small, poorly fitted or top-dose-only effect; inactive = no such curve, though single readings can be large or run the other way; also: potency is read from the fitted curve at half-maximal effect; % is scaled to controls: 0 for no effect and ±100 for the full control effect; nearly all actives have a fitted effect of over 50% in size
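Fission yeast strain RE007, carrying one chromosomally integrated HIV-1 vpr copy, was seeded at OD 0.01 in PMG+AL medium with 23 nL pinned compound. After 24 h at 30 °C and 99% humidity, viability was read by BacTiter-Glo luminescence.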
CHX counter = affects cycloheximide protein synthesis inhibition readout, counter-screen | cell reporter, cycloheximide protein synthesis inhibition counterscreen | max response, % | actives 12% (n = 300,000) | AID 2314; in the data active = max response mostly above about 13%, no sharp cut-off; inactive = mostly below about 14%; also: read at 38.3 µM for the half of the compounds with a filed dose; 0% is about no effect
LmPK inh = LmPK (Leishmania mexicana) enzyme inhibition; Q27686; purified LmPK, Kinase-Glo ATP luminescence, 1 h; Potency, µM (series often up to 57.5 µM), inactives show at the highest dose activity change, negative = inhibition, usual class: inhibitors; actives 0.37% (n = 290,000); also: potency is read from the fitted curve at half-maximal effect; % is scaled to controls: 0 for no effect and ±100 for the full control effect
Target sequence (Q27686 whole entry, looked up): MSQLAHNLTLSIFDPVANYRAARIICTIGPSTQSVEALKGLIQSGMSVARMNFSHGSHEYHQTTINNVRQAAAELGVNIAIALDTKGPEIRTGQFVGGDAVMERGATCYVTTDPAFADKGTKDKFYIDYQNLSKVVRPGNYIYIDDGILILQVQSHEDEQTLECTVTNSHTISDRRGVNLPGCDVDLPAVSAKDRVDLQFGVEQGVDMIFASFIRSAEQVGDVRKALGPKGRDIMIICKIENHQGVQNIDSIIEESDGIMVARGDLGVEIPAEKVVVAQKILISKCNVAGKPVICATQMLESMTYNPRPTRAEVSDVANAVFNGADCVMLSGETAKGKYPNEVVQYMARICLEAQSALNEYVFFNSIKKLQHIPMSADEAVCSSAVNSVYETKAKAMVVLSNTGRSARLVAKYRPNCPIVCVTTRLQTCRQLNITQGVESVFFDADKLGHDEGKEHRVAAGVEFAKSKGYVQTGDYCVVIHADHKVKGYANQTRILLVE
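Pyruvate kinase activity monitored as ATP production (luciferase luminescence). Conditions: 0.1 nM enzyme, 0.5 mM PEP, 0.1 mM ADP, 1 h, RT; normalized against uninhibited and no-enzyme wells.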
Starred values were filed as active, the others as inactive; ? = inconclusive; . = no result shown; [ ] = dose if it differs, or a comment. Shown is part of a subset that was picked to be rich in hits. Unless noted, calls follow the shape of the dose curve; as a rule, active = well fitted curve in the direction sought with a large enough effect; inconclusive = small, poorly fitted or top-dose-only effect, or another doubt; inactive = no such curve, though single readings can be large; an effect the other way counts as inactive or inconclusive.

SMILES	Shiga toxin inh	FBPA Giardia inh	Tb PYK inh	RE007 growth inh	CHX counter	LmPK inh
COc1ccccc1C(=O)Nc1ccc2nc(N3CCC(C)CC3)cc(C)c2c1	.	.	-2%	.	.	.
O=C1NC(c2ccc(Br)cc2)Nc2sc3c(c21)CCC3 (stereo unspecified)	23	?	-21%	14%	15	3%
Cc1ccc(C(=O)Nc2ncc3c(Cl)cccc3n2)cc1	-18	-9%	-19%	?	-5	13µM*
O=C(/C=C/c1cn(CC(O)CN2CCOCC2)c2ccccc12)c1cccs1 (stereo unspecified)	64	-18%	.	.	19	3%
Clc1cccc(OCc2nnc(-c3ccccc3Br)o2)c1	86*	6%	-9%	-9%	38*	4%
COc1ccc(NC(=O)CCCc2ccccc2)c(OC)c1	.	11%	0%	-1%	19*	3%
O=C(Nc1cccc(F)c1)c1oc2ccccc2c1NC(=O)C12CC3CC(CC(C3)C1)C2	.	.	-5%	.	.	.
O=C(CCNS(=O)(=O)c1ccc(Br)s1)Nc1ccc(Br)cc1	.	.	2%	.	.	.
COc1ccc(CNc2ccc(N3CCOCC3)cc2)cc1	73	-5%	-5%	5%	22*	0%
COc1ccc(-c2nnc(SCc3ccccc3F)o2)cc1	118*	0%	1%	-9%	47*	-4%
O=C(Nc1c(Cl)cccc1Cl)c1cc(-c2ccco2)on1	21	.	-6%	?	15	-1%
O=C(CN(c1cc(C(F)(F)F)ccc1Cl)S(=O)(=O)c1ccccc1)NCCc1ccccc1	.	.	-5%	.	.	.
O=C(c1cc2nc(C3CC3)cc(C(F)F)n2n1)N1CCOCC1	32*	-1%	-16%	-14%	10	-7%
O=C(NCc1ccc2c(c1)OCO2)c1nc(S(=O)(=O)Cc2ccccc2)ncc1Cl	32	.	5%	1%	27*	-2%
O=C(Nc1ccc2c(c1)OCO2)N1CCC(CO)(CC2CCCCO2)CC1 (stereo unspecified)	46*	-6%	-6%	-1%	17*	6%
O=C(COC(=O)c1cccs1)c1ccc2c(c1)OCCO2	-14	2%	?	?	-2	13µM*
CC[C@H](C)[C@H](NC(=O)[C@H](CCC(=O)O)NC(=O)[C@H](CC(N)=O)NC(=O)[C@@H](N)[C@@H](C)O)C(=O)N[C@H](C(=O)N[C@@H](CCC(=O)O)C(=O)N[C@@H](CCC(=O)O)C(=O)N[C@@H](CCC(N)=O)C(=O)N[C@@H](Cc1ccc(O)cc1)C(=O)N[C@H](C(=O)N1CCC[C@H]1C(=O)N[C@@H](CCC(N)=O)C(=O)N[C@@H](CO)C(=O)N[C@@H](CC(C)C)C(=O)N[C@@H](C)C(=O)N[C@H](C(=O)N[C@@H](CC(C)C)C(=O)N[C@@H](CCC(=O)O)C(=O)N[C@@H](CO)C(=O)N[C@H](C(=O)N[C@@H](Cc1ccccc1)C(=O)N[C@@H](CCC(N)=O)C(=O)N[C@@H](CCC(=O)O)C(=O)N[C@@H](CC(C)C)C(=O)NCC(=O)N[C@@H](CCCCN)C(=O)N[C@@H](CC(C)C)C(=O)N[C@H](C(=O)NCC(=O)N1CCC[C@H]1C(=O)N[C@@H](CC(N)=O)C(=O)N[C@@H](CO)C(=O)N[C@@H](CCC(N)=O)C(=O)O)[C@@H](C)O)C(C)C)[C@@H](C)O)[C@@H](C)O)C(C)C	-7	0%	.	.	-3	.
Cc1[nH]c2ccc(C(=O)N3CCCC3)cc2c1C	23	-3%	-10%	-7%	30*	5%
CSCC[C@H](NC(=O)[C@H](CC(C)C)NC(=O)CNC(=O)[C@H](Cc1ccc(O)cc1)NC(=O)[C@H](Cc1ccccc1)NC(=O)[C@H](CCC(N)=O)NC(=O)[C@H](CCC(N)=O)NC(=O)[C@@H]1CCCN1C(=O)[C@H](CCCCN)NC(=O)[C@@H]1CCCN1C(=O)[C@@H](N)CCCN=C(N)N)C(N)=O	-6	2%	.	.	-2	.
COc1ccc(OC2C(O)COC2/C=C/C#Cc2ccc(F)cc2F)cc1 (stereo unspecified)	.	-1%[12.9 µM]	.	.	.	.
CCOC(=O)N/N=C1/C[C@@H](O)[C@@H](O)[C@@H]2[C@@H]3C(=O)N([C@@H](C)c4ccccc4)C(=O)[C@H]3CC[C@@H]12	.	2%[12.9 µM]	.	.	.	.
Cc1cc(-c2nnc(SCCC(=O)Nc3ccccc3)o2)no1	-12	.	0%	0%	35*	5%
COc1ccc(-c2nc(N=Nc3ccc(O)cc3)n[nH]2)cc1	-8	?	3%	0%	35*	2%
O=C1CN(C(=O)/C=C/c2ccccc2)CCN1	-4	12%	-6%	-3%	-2	-2%
CCOC(=O)C1CCN(C(=O)Cn2nc(C)n3c(cc4sccc43)c2=O)CC1	.	.	3%	.	.	.
SMILES	Shiga toxin inh	FBPA Giardia inh	Tb PYK inh	RE007 growth inh	CHX counter	LmPK inh
Cc1ccc(NC(=O)Nc2cnc3ccccc3c2)cc1	45*	2%	0%	25%	30*	2%
COc1cc(OC)c(NC(=O)c2nnn(Cc3ccc(C)cc3)c2N)cc1Cl	.	.	-4%	.	.	.
O=C1NCCN/C1=C\C(=O)c1ccc(F)cc1	69*	0%	0%	4%	35*	-3%
CNC(=O)c1cc2c(s1)-c1ccccc1CC2	100*	-4%	-5%	2%	49*	4%
O=C(CSc1nc2ccccc2n1Cc1ccccc1Cl)NCc1ccccc1	.	.	-4%	.	.	.
CCc1ccc(CC(=S)N2CCOCC2)cc1	62*	5%	-4%	0%	26*	4%
CC(C)Oc1cccc(C(=O)NC(=S)Nc2cccnc2)c1	40	?	3%	-20%	32*	0%
Cn1c(=O)n(C)c2cc(CNCc3ccc(F)cc3)ccc21	.	.	-6%	.	.	.
O=C(NCCc1ccc(Cl)cc1)c1ccc(CSCc2ccccc2Cl)o1	.	.	5%[15.4 µM]	.	.	.
O=C(NN=Cc1c(O)ccc2ccccc12)C1CC1	.	.	-7%	-20%	.	.
C[C@H](C(=O)OCO/N=[N+](\[O-])N1CCCC1)c1cccc2ccccc12	15	?	.	.	14	.
COc1ccc(C(=O)Nc2ccccc2-c2nc3ccccc3s2)c(OC)c1	.	.	5%	.	.	.
COc1ccc(-c2cc(-c3n[nH]c(=S)n3-c3ccccc3OC)[nH]n2)cc1	6	15%	-28%	25%	2	11µM*
Cc1cc(C(=O)NC(=S)Nc2cccc(NC(=O)C(C)C)c2)ccc1[N+](=O)[O-]	10	?	-3%	-5%	36*	-6%
COc1ccc(OCc2nc(-c3ccc(-n4cccc4)cc3)no2)cc1	.	.	-3%	.	.	.
O=C(CSc1nnc(Cc2ccccc2)o1)Nc1ccccc1	2	-7%	1%	1%	18	3%
COc1cccc(N2CCN(c3c4c(nc5nncn35)CCC4)CC2)c1	.	.	-5%	.	.	.
N#CCC(=N)N1CCN(c2cccc(Cl)c2)CC1	18	-1%	-4%	-6%	1	2%
COc1cc(/C=N/NC(=S)NC2CC3CCC2C3)ccc1O (stereo unspecified)	36	0%	2%	18%	34*	3%
CN(C1=C(NC(=O)c2ccc(Cl)cc2)C(=O)c2ccccc2C1=O)c1ccccc1	50*	?	-14%	?	20*	-25%
COc1ccc(C(=O)N2CCC3(CCN(C(=O)Nc4ccccc4)CC3)CC2)cc1	.	0%	0%	.	.	.
CN(C)S(=O)(=O)c1cccc(C(=O)N2CCN(Cc3ccccc3)CC2)c1	6	1%	-3%	8%	0	0%
CCC(=O)N1CCc2cc(S(=O)(=O)NC(C(=O)Nc3cc(OC)cc(OC)c3)C(C)C)ccc21 (stereo unspecified)	.	.	1%	.	.	.
Cc1cc(N/C(=N/S(=O)(=O)c2cc(F)ccc2F)c2ccccc2)n(-c2ccccc2)n1	16	-4%	-3%	7%	15*	-4%
